# Results reported in the supplement of paper PMC8728848.
# This excerpt belongs to a sample that is enriched for the strongest signals.
# Tests used:
# Assay in all cases: glycan array binding signal (z-score within array); higher = stronger binding
# Settings in all cases: glycan notation: IUPAC condensed, linker removed
# [1] = biological target: Gal(b1-4)GlcNAc(b1-3)Gal(b1-4)GlcNAc(b1-3)Gal(b1-4)GlcNAc(b1-2)[Gal(b1-4)GlcNAc(b1-3)Gal(b1-4)GlcNAc(b1-3)Gal(b1-4)GlcNAc(b1-6)]Man(a1-6)[Gal(b1-4)GlcNAc(b1-3)Gal(b1-4)GlcNAc(b1-3)Gal(b1-4)GlcNAc(b1-2)Man(a1-3)]Man(b1-4)GlcNAc(b1-4)[Fuc(a1-6)]GlcNAc
# In short: (§1)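 The binding signal is a Z-score computed within each array and averaged over linkers. Arrays of the same protein sequence at different concentrations or buffers were also averaged together. Data originate from 3228 arrays in the Consortium for Functional Glycomics database, kept only where the protein sequence was available.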
# [2] = biological target: Gal(b1-4)GlcNAc(b1-3)Gal(b1-4)GlcNAc(b1-3)Gal(b1-4)GlcNAc(b1-3)Gal(b1-4)GlcNAc(b1-2)[Gal(b1-4)GlcNAc(b1-3)Gal(b1-4)GlcNAc(b1-3)Gal(b1-4)GlcNAc(b1-3)Gal(b1-4)GlcNAc(b1-6)]Man(a1-6)[Gal(b1-4)GlcNAc(b1-3)Gal(b1-4)GlcNAc(b1-3)Gal(b1-4)GlcNAc(b1-3)Gal(b1-4)GlcNAc(b1-2)Man(a1-3)]Man(b1-4)GlcNAc(b1-4)[Fuc(a1-6)]GlcNAc
# In short: as §1
# [3] = biological target: Gal(b1-4)GlcNAc(b1-3)Gal(b1-4)GlcNAc(b1-3)Gal(b1-4)GlcNAc(b1-3)Gal(b1-4)GlcNAc(b1-3)Gal(b1-4)GlcNAc(b1-2)[Gal(b1-4)GlcNAc(b1-3)Gal(b1-4)GlcNAc(b1-3)Gal(b1-4)GlcNAc(b1-3)Gal(b1-4)GlcNAc(b1-3)Gal(b1-4)GlcNAc(b1-6)]Man(a1-6)[Gal(b1-4)GlcNAc(b1-3)Gal(b1-4)GlcNAc(b1-3)Gal(b1-4)GlcNAc(b1-3)Gal(b1-4)GlcNAc(b1-3)Gal(b1-4)GlcNAc(b1-2)Man(a1-3)]Man(b1-4)GlcNAc(b1-4)[Fuc(a1-6)]GlcNAc
# In short: as §1
# Gal3S(b1-4)Glc = biological target: Gal3S(b1-4)Glc
# In short: as §1
# [4] = biological target: Gal3S(b1-4)[Fuc(a1-3)]Glc6S
# In short: as §1
# Gal6S(b1-4)Glc = biological target: Gal6S(b1-4)Glc
# In short: as §1
# GalNAc3S(b1-4)GlcNAc = biological target: GalNAc3S(b1-4)GlcNAc
# In short: as §1
# [5] = biological target: GlcNAc(b1-3)Gal(b1-4)GlcNAc(b1-2)Man(a1-3)[GlcNAc(b1-3)Gal(b1-4)GlcNAc(b1-2)Man(a1-6)]Man(b1-4)GlcNAc(b1-4)GlcNAc
# In short: as §1
# GlcNAc(b1-3)GalNAc = biological target: GlcNAc(b1-3)GalNAc
# In short: as §1
# [6] = biological target: Man(a1-3)[Man(a1-6)]Man(b1-4)GlcNAc(b1-4)[Fuc(a1-6)]GlcNAc
# In short: as §1
# [7] = biological target: Neu5Ac(a2-3)Gal(b1-3)GlcNAc(b1-2)Man(a1-3)[GlcNAc(b1-4)][Neu5Ac(a2-3)Gal(b1-3)GlcNAc(b1-2)Man(a1-6)]Man(b1-4)GlcNAc(b1-4)GlcNAc
# In short: as §1
# [8] = biological target: Neu5Ac(a2-3)Gal(b1-3)GlcNAc(b1-4)Gal(b1-4)Glc
# In short: as §1
# [9] = biological target: Neu5Ac(a2-3)Gal(b1-4)GlcNAc(b1-2)Man(a1-3)[Neu5Ac(a2-6)Gal(b1-4)GlcNAc(b1-2)Man(a1-6)]Man(b1-4)GlcNAc(b1-4)GlcNAc
# In short: as §1
# [10] = biological target: Neu5Ac(a2-3)Gal(b1-4)GlcNAc(b1-2)[Neu5Ac(a2-3)Gal(b1-4)GlcNAc(b1-6)]Man(a1-6)[Neu5Ac(a2-3)Gal(b1-4)GlcNAc(b1-2)Man(a1-3)][GlcNAc(b1-4)]Man(b1-4)GlcNAc(b1-4)GlcNAc
# In short: as §1
# [11] = biological target: Neu5Ac(a2-3)Gal(b1-4)GlcNAc(b1-3)Gal(b1-4)GlcNAc(b1-3)Gal(b1-4)GlcNAc
# In short: as §1
# [12] = biological target: Neu5Ac(a2-3)Gal(b1-4)[Fuc(a1-3)]GlcNAc(b1-2)Man
# In short: as §1
# [13] = biological target: Neu5Ac(a2-3)GalNAc(b1-4)GlcNAc
# In short: as §1
# Neu5Ac(a2-6)Gal = biological target: Neu5Ac(a2-6)Gal
# In short: as §1
# [14] = biological target: Neu5Ac(a2-6)Gal(b1-4)GlcNAc(b1-2)Man(a1-3)[GlcNAc(b1-4)][Neu5Ac(a2-6)Gal(b1-4)GlcNAc(b1-2)Man(a1-6)]Man(b1-4)GlcNAc(b1-4)GlcNAc
# In short: as §1
# [15] = biological target: Neu5Ac9Ac(a2-6)Gal(b1-4)GlcNAc
# In short: as §1
# [16] = biological target: Neu5Gc(a2-3)Gal(b1-4)GlcNAc
# In short: as §1
# Neu5Gc(a2-6)GalNAc = biological target: Neu5Gc(a2-6)GalNAc
# In short: as §1
# [17] = biological target: Neu5Gc(a2-8)Neu5Gc(a2-6)Gal(b1-4)GlcNAc
# In short: as §1
# [18] = biological target: Neu5Gc(b2-6)Gal(b1-4)GlcNAc
# In short: as §1
binder,measurement,setting,value
"AntigenI/IIC123 (Streptococcus mutans), C9E3B4 (protein) MASMTGGQQMGRIHFHYFKLAVQPQVNKEIRNNNDINIDRTLVAKQSVVKFQLKTADLPAGRDETTSFVLVDPLPSGYQFNPEATKAASPGFDVTYDNATNTVTFKATAATLATFNADLTKSVATIYPTVVGQVLNDGATYKNNFTLTVNDAYGIKSNVVRVTTPGKPNDPDNPNNNYIKPTKVNKNENGVVIDGKTVLAGSTNYYELTWDLDQYKNDRSSADTIQKGFYYVDDYPEEALELRQDLVKITDANGNEVTGVSVDNYTNLEAAPQEIRDVLSKAGIRPKGAFQIFRADNPREFYDTYVKTGIDLKIVSPMVVKKQMGQTGGSYENQAYQIDFGNGYASNIIINNVPKINPKKDVTLTLDPADTNNVDGQTIPLNTVFNYRLIGGIIPADHSEELFEYNFYDDYDQTGDHYTGQYKVFAKVDITFKDGSIIKSGAELTQYTTAEVDTAKGAITIKFKEAFLRSVSIDSAFQAESYIQMKRIAVGTFENTYINTVNGVTYSSLEHHHHHH",glycan array binding signal (z-score),[1],3.08
same,glycan array binding signal (z-score),[2],2.31
same,glycan array binding signal (z-score),[3],4.43
same,glycan array binding signal (z-score),Gal3S(b1-4)Glc,-0.499
same,glycan array binding signal (z-score),[4],2.84
same,glycan array binding signal (z-score),Gal6S(b1-4)Glc,-0.033
same,glycan array binding signal (z-score),GalNAc3S(b1-4)GlcNAc,-1.45
same,glycan array binding signal (z-score),[5],0.67
same,glycan array binding signal (z-score),GlcNAc(b1-3)GalNAc,-0.207
same,glycan array binding signal (z-score),[6],-0.768
same,glycan array binding signal (z-score),[7],0.141
same,glycan array binding signal (z-score),[8],-0.775
same,glycan array binding signal (z-score),[9],-0.814
same,glycan array binding signal (z-score),[10],-1.1
same,glycan array binding signal (z-score),[11],-0.469
same,glycan array binding signal (z-score),[12],-0.89
same,glycan array binding signal (z-score),[13],0.443
same,glycan array binding signal (z-score),Neu5Ac(a2-6)Gal,4.55
same,glycan array binding signal (z-score),[14],-0.868
same,glycan array binding signal (z-score),[15],-1.27
same,glycan array binding signal (z-score),[16],-1.14
same,glycan array binding signal (z-score),Neu5Gc(a2-6)GalNAc,-0.987
same,glycan array binding signal (z-score),[17],-0.326
same,glycan array binding signal (z-score),[18],-0.257
